Screening results deposited in PubChem BioAssay by National Center for Advancing Translational Sciences (NCATS).
MCF10A rerep = A quantitative high throughput screen for small molecules that induce DNA re-replication in MCF 10a normal breast cells; AID 624296, 2012; MCF 10A DNA re-replication, Hoechst nuclear intensity, 48 h; Potency, µM (titrated, usually from 46.1 µM), hits mostly activators; 2.9% of 350,000 active; also: nearly all actives have a fitted effect of over 50% in size
SW480 rerep = A quantitative high throughput screen for small molecules that induce DNA re-replication in SW480 colon adenocarcinoma cells; SW480 DNA re-replication, Hoechst DNA content imaging, 48 h; Potency, µM (highest dose often 46.1 µM), most hits filed as activators; 1.8% of 340,000 active; AID 624297, 2012; also: nearly all actives have a fitted effect of over 55% in size
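DNA re-replication was detected as more nuclei of elevated Hoechst intensity after 48 hr exposure to compound (23 nL pinned per well of 250 cells).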
KB-V1 MDR tox = qHTS assay for MDR1-selective chemotherapeutics: Primary screen using the drug-selected MDR subline cells KB-V1 | KB-V1 MDR cells viability, CellTiter-Glo, 72 h | Potency, µM (titrated, usually from 46.1 µM), most hits filed as cytotoxic | 3.4% of 400,000 active | AID 1347076, 2019; also: nearly all actives have a fitted effect of over 60% in size
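qHTS viability screen in drug-selected KB-V1 MDR cells: 72 h compound treatment at 37 degrees C, ATP luminescence end point.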
PINK1 modulator = A Quantitative High throughput Screen to Identify Chemical Modulators of PINK1 Expression; PINK1 immunofluorescence, high-content cytometry, 24 h; Potency, µM (highest dose often 76.6 µM), usual class: activators; 0.2% of 410,000 active; AID 624263, 2012; active = well fitted activation curve with a large enough effect; inconclusive = small, poorly fitted or top-dose-only effect; cell line not stated here; also: nearly all actives have a fitted effect of over 65% in size
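Stable cell line treated 24 h with compounds at 5 concentrations (CCCP controls), then fixed and immunostained for PINK1 plus nuclear and cell stains; PINK1 immunofluorescence quantified by laser-scanning microplate cytometry.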
KB-3-1 cytotox = qHTS assay for MDR1-selective chemotherapeutics: Primary screen using the parental adenocarcinoma cell KB-3-1. KB-3-1 viability, CellTiter-Glo ATP luminescence, 72 h. Potency, µM (top dose mostly 46.1 µM), most hits filed as cytotoxic. 1.4% of 400,000 active. AID 1347075, 2019; also: nearly all actives have a fitted effect of over 60% in size
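Here the drug-naive KB-3-1 line serves as comparator for MDR sub-line selectivity; cells received compound titrations, 72 h at 37 °C, then CellTiter-Glo readout.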
Of the large screens only hits and unclear results are named; the others gave an inactive call. Hits are enriched below; roughly 6.7% of the tested compounds scored in any of these assays. Unless noted, calls follow the shape of the dose curve; as a rule, active = well fitted curve in the direction sought with a large enough effect; inconclusive = small, poorly fitted or top-dose-only effect, or another doubt; inactive = no such curve, though single readings can be large; an effect the other way counts as inactive or inconclusive.

O=C(CSc1nc2cc([N+](=O)[O-])ccc2n1-c1ccc(F)cc1)NC1CCS(=O)(=O)C1 (stereo not drawn)	KB-V1 MDR tox 23.1µM
O=C(NC(=S)Nc1ccc(Cl)cn1)C(c1ccccc1)c1ccccc1	MCF10A rerep 15µM, SW480 rerep inconclusive, KB-V1 MDR tox inconclusive, KB-3-1 cytotox 18µM
CCc1ccccc1NC(=O)COC(=O)c1c(C)nsc1NC	SW480 rerep inconclusive
Cc1ccc2[nH]c(C)cc(=S)c2c1	MCF10A rerep 23.1µM, SW480 rerep 20.6µM, KB-V1 MDR tox inconclusive, KB-3-1 cytotox inconclusive
Cn1sc2ccccc2c1=O	KB-V1 MDR tox inconclusive (no result: MCF10A rerep, SW480 rerep)
COC(=O)c1ccc(-c2nc3ccc(C)cc3o2)cc1	MCF10A rerep inconclusive, SW480 rerep 7.31µM, KB-V1 MDR tox inconclusive, KB-3-1 cytotox inconclusive
COc1ccc(CNC(=O)c2c(C)oc3c2C(=O)c2ccccc2C3=O)cc1	MCF10A rerep 4.6µM, SW480 rerep 21µM, KB-3-1 cytotox inconclusive
O=C(CO/N=C/c1ccccc1O)N1CCc2ccccc21	KB-V1 MDR tox 13µM
O=C(NCc1cccc(Cl)c1)c1cc(COc2ccc3ncccc3c2)on1	KB-V1 MDR tox 3.26µM, KB-3-1 cytotox 11.6µM
CC(=O)C1=C(O)CCC1=NCCc1ccccc1	MCF10A rerep 21µM, SW480 rerep inconclusive (no result: PINK1 modulator)
Cc1cc(C(=O)OCC(=O)N(C)C2CCS(=O)(=O)C2)c(C)n1-c1ccccc1 (stereo not drawn)	none
COc1ccc(C2=Nn3c(nnc3-c3ccccc3F)SC2)cc1OCC1CC1	MCF10A rerep inconclusive, SW480 rerep 18.4µM, KB-V1 MDR tox inconclusive, KB-3-1 cytotox 13µM
Cc1nnc(SCC(=O)Nc2nc(-c3ccccc3)cs2)n1N	none
COc1ccc(F)c(CN2CCC3(CCC(CNC(=O)c4cc(C)nn4C)O3)CC2)c1 (stereo not drawn)	none (no result: MCF10A rerep, SW480 rerep, KB-V1 MDR tox, KB-3-1 cytotox)
O=C(N/N=C/c1ccc(N2CCOCC2)o1)c1ccccc1[N+](=O)[O-]	MCF10A rerep inconclusive
CC(C)(C)c1ccc(S(=O)(=O)NCc2ccc3c(c2)CCN3C(=O)c2ccccc2)cc1	none (no result: MCF10A rerep, SW480 rerep, KB-V1 MDR tox, KB-3-1 cytotox)
CC(=O)Nc1ccc(S(=O)(=O)Nc2nc3ccccc3nc2Nc2ccc(N)cc2)cc1	none
Cc1cc(-c2nnc(SCC(=O)Nc3ccccc3F)n2N)n[nH]1	none
COc1ccc(/C=N/NC(=O)c2ccccc2Cl)cc1CSc1nc2ccccc2s1	MCF10A rerep 0.82µM, SW480 rerep 5.8µM, KB-V1 MDR tox 7.3µM, KB-3-1 cytotox 5.8µM
COc1cc(NS(=O)(=O)c2ccc(NC(=O)c3cccc(F)c3)cc2)nc(OC)n1	none (no result: MCF10A rerep, SW480 rerep)
O=C1C(Cl)=C(N2CCC(C(=O)O)CC2)C(=O)c2ccccc21	MCF10A rerep inconclusive, KB-V1 MDR tox inconclusive
Cc1ccc(C(=O)N2CCCC(c3ccc(Cl)cc3)=N2)cc1	MCF10A rerep 18µM, SW480 rerep inconclusive
O=C(Nc1ccc(Br)cn1)c1cccc2ccccc12	MCF10A rerep 4.1µM, SW480 rerep 3.3µM, KB-V1 MDR tox 1µM
C=CCn1c(SCc2nc3ccccc3c(=O)[nH]2)nc2sc3c(c2c1=O)CCCC3	none
O=S1(=O)N[C@H](Cc2ccccc2)COc2cccc(N3CCN(Cc4ccccc4F)CC3)c21	none (no result: MCF10A rerep, SW480 rerep)
Cc1cc(Oc2nc3ccccn3c(=O)c2/C=C(\C#N)C(=O)NC2CCS(=O)(=O)C2)ccc1Cl (stereo not drawn)	SW480 rerep inconclusive
CN(C)c1ccc(C=Nc2cncc3ccccc23)cc1	KB-3-1 cytotox inconclusive (no result: MCF10A rerep, SW480 rerep)
CC(C)(C)C1CCc2onc(C(=O)Nc3sc4c(c3C(N)=O)CCCC4)c2C1 (stereo not drawn)	none (no result: MCF10A rerep, SW480 rerep, KB-V1 MDR tox, KB-3-1 cytotox)
COc1ccc(CNS(=O)(=O)c2ccc(N3CCCCS3(=O)=O)cc2)cc1	KB-V1 MDR tox inconclusive, KB-3-1 cytotox 16.4µM (no result: MCF10A rerep, SW480 rerep)
CN(CCc1ccccc1)C(C(=O)Nc1ccc2c(c1)OCCO2)c1ccnc2ccccc12 (stereo not drawn)	KB-V1 MDR tox 23.1µM, KB-3-1 cytotox inconclusive (no result: MCF10A rerep, SW480 rerep)
O=C(NC1CCCC1)c1sc(=S)n2c1[nH]c(=O)c1ccccc12	MCF10A rerep inconclusive, SW480 rerep inconclusive, KB-V1 MDR tox inconclusive, PINK1 modulator 32µM, KB-3-1 cytotox 12µM
CCCCC(=O)Nc1cccc(-c2csc(-c3ccccc3)n2)c1	MCF10A rerep 25.9µM, SW480 rerep inconclusive
COc1ccc(-c2cc(C(F)(F)F)nc(NCc3cccs3)n2)cc1	PINK1 modulator inconclusive
CCn1c(=O)cc(OCC(=O)NCc2ccco2)c2ccccc21	KB-V1 MDR tox inconclusive
CCc1ccc(-c2cc(C)no2)cc1S(=O)(=O)N1CCOc2ccccc21	MCF10A rerep inconclusive, KB-V1 MDR tox 21µM
COc1cc(CC(=O)NCC2CCCCC2)cc(OC)c1OC	none
CC1CCN(S(=O)(=O)c2ccc3c(ccn3CC(=O)NCc3ccc(N(C)C)cc3)c2)CC1	none (no result: MCF10A rerep, SW480 rerep)
O=C(c1ccc(S(=O)(=O)NCc2ccco2)cc1)N1CCCC1	none
COc1ccc(OC)c(CN2CCN(C(=O)[C@@H](NC(=O)c3cccc(C)c3)C(C)C)CC2)c1	MCF10A rerep inconclusive, KB-V1 MDR tox 9.2µM
COc1ccc(S(=O)(=O)NCc2ccc(C(=O)N3CCc4ccccc4C3)cc2)cc1	KB-V1 MDR tox 5.8µM, KB-3-1 cytotox inconclusive
CCN1C(=O)/C(=C\c2ccc(-c3ccc([N+](=O)[O-])cc3OC)o2)SC1=Nc1cccc(C(=O)O)c1	none
COc1cc(NC(=O)C2(C)CCN2C(=O)C(C)C)cc(OC)c1OC (stereo not drawn)	none (no result: MCF10A rerep, SW480 rerep)
CCOc1ccc(S(=O)(=O)Nc2cnc3ccccc3c2)cc1	KB-3-1 cytotox inconclusive
COc1cccc(/C=C/c2cnc3ccccc3n2)c1OC	none (no result: MCF10A rerep, SW480 rerep)
Cc1cccc(SCC(=O)Nc2ccccc2[N+](=O)[O-])c1	none
CCc1ccccc1N(C(=O)c1cccs1)C1C=CS(=O)(=O)C1 (stereo not drawn)	MCF10A rerep 2.6µM, SW480 rerep inconclusive
Cc1cc(N)cc(C)c1-c1c(Br)cc(N)cc1Br	MCF10A rerep inconclusive, SW480 rerep inconclusive, KB-V1 MDR tox 16.4µM, KB-3-1 cytotox 13µM
COc1ccc2c(c1)O[C@H](c1ccc3c(c1)OCO3)[C@@H](O)C2=O	SW480 rerep inconclusive, KB-3-1 cytotox inconclusive
Cn1c(=O)c(C(=O)NCCO)c(O)c2ccccc21	KB-3-1 cytotox inconclusive
